Test results published in ChEMBL document CHEMBL3988442, “University of Dundee, Small-Polar-MMV Screening Library” (2021).
For some assays here: Measured potencies and affinities stand elsewhere.

Experiments:
Set-up in all cases: scale not given: direction of the effect not stated beside the values
[1] = target: Protein translocase subunit SecA (Escherichia coli (strain K12)) (UniProt P10408); experiment: Assay to Identify E. coli SecA ATPase Inhibitors; assay type: functional; settings: 30 µM
[2] = target: T1, Ubiquitin-activating enzyme e1, putative (Leishmania donovani (strain BPK282A1)) (UniProt E9BSI1); experiment: Leishmania donovani Ubiquitin Activating Enzyme (LdE1); assay type: functional; settings: 30 µM
T1 sequence (whole entry): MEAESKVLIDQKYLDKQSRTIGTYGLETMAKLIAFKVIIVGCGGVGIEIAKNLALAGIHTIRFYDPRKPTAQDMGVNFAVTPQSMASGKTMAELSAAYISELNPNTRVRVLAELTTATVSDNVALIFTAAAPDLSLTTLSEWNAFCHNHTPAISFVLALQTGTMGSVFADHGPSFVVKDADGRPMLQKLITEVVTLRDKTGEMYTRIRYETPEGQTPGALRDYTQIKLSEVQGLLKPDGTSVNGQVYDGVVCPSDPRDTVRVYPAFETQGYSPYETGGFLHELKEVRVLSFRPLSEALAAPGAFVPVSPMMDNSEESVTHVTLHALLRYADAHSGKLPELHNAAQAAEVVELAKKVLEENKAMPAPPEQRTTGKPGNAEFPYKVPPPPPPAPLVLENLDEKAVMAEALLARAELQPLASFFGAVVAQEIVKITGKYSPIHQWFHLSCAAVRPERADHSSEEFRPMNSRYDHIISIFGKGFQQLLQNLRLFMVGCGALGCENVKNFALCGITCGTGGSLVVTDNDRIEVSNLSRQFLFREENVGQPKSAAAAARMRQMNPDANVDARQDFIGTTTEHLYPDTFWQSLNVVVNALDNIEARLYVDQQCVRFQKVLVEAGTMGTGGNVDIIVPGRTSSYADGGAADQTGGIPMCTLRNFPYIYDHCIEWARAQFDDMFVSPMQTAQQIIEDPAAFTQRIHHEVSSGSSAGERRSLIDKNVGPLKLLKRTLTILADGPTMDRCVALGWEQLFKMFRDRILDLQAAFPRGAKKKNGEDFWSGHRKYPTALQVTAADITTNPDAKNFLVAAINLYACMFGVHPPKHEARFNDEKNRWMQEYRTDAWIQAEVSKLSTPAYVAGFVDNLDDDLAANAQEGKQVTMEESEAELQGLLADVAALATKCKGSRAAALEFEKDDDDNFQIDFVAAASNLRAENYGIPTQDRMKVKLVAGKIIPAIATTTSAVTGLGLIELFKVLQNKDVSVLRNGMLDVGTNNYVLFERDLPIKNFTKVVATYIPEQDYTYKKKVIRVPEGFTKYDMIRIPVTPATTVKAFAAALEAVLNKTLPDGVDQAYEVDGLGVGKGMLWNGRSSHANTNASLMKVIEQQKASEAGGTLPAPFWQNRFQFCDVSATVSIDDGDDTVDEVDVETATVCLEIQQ

[3] = target: AMP-activated protein kinase, AMPK (Homo sapiens) (UniProt P54646+O43741+P54619+Q9UGJ0+Q9Y478+Q13131+Q9UGI9); experiment: AMP-dependent Kinase enzyme assay. An in vitro enzyme assay that detects ADP turnover that is directly proportional to AMPK activity. This uses naive AMPK that is activated during the assay with MK-8722; assay type: functional; settings: 30 µM
[4] = target: Sialic acid-binding Ig-like lectin 9 (Homo sapiens) (UniProt Q9Y336); experiment: Hs-Siglec9 ALPHAscreen SOP 20170721; settings: 10 µM
Chain of Sialic acid-binding Ig-like lectin 9 (Homo sapiens) (Q9Y336 whole entry): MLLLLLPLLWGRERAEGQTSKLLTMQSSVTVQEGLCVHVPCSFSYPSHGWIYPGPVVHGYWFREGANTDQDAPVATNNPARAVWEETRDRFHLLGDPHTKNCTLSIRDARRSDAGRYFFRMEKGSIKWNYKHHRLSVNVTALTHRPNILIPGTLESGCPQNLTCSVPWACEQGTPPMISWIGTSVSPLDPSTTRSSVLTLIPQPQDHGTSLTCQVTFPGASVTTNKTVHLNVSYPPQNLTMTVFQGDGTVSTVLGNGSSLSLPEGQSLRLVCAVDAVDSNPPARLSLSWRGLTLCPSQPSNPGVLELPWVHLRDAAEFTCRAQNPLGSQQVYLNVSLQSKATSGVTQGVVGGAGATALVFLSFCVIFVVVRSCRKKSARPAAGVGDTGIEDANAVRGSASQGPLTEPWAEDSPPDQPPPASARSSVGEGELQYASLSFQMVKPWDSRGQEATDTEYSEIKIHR

Trypanosoma cruzi = experiment: Trypanosoma cruzi phosphomannomutase and mannose-1-phosphate guanylyltransferase assay; assay type: functional; settings: 10 µM
[5] = target: T2, Arginase-2, mitochondrial (Homo sapiens) (UniProt P78540); experiment: in vitro enzyme assay to detect the production of urea directly proportional to the activity of Arginase II; assay type: functional; settings: 33.3 µM; also: in the data most compounds retested in dose-response had high values
T2 sequence (whole entry): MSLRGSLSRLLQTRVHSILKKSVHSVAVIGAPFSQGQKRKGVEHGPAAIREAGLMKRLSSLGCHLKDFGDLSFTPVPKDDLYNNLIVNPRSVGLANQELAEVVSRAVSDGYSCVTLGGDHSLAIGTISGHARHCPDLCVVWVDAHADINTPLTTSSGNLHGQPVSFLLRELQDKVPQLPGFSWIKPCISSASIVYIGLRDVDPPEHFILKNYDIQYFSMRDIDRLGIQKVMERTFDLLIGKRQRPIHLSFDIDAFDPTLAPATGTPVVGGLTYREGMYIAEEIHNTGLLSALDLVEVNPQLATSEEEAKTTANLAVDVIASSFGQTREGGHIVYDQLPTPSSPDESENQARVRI

[6] = target: T3, Proteasome subunit beta (Trypanosoma cruzi) (UniProt O96673); experiment: Trypanosoma cruzi proteasome chymotrypsin-like activity (TcProtChymo) assay.; also: in the data most compounds retested in dose-response had high values; assay type: functional; settings: 9.37 µM
T3 sequence (whole entry): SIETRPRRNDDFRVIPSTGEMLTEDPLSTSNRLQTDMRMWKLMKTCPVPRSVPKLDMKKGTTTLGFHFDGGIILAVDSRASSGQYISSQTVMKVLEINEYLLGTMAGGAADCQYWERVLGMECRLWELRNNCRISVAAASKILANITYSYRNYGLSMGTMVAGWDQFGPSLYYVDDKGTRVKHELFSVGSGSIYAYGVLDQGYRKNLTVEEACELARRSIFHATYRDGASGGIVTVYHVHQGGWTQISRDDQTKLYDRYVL

Homo sapiens = organism: Homo sapiens; experiment: To identify inhibition of the IFN signalling (Jak-Stat) pathway via expression of an eGFP reporter gene under the control of an IFN-stimulated response element (ISRE) containing MxA promoter.; assay type: functional; settings: 30 µM
[7] = target: T4, Tyrosyl-tRNA synthetase, putative (Trypanosoma cruzi (strain CL Brener)) (UniProt Q4DSP6); experiment: Trypanosoma cruzi tyrosyl tRNA synthetase (TcYRS) _High Tyrosine SOP; assay type: functional; settings: 30 µM; also: in the data most compounds retested in dose-response had high values
T4 sequence (whole entry): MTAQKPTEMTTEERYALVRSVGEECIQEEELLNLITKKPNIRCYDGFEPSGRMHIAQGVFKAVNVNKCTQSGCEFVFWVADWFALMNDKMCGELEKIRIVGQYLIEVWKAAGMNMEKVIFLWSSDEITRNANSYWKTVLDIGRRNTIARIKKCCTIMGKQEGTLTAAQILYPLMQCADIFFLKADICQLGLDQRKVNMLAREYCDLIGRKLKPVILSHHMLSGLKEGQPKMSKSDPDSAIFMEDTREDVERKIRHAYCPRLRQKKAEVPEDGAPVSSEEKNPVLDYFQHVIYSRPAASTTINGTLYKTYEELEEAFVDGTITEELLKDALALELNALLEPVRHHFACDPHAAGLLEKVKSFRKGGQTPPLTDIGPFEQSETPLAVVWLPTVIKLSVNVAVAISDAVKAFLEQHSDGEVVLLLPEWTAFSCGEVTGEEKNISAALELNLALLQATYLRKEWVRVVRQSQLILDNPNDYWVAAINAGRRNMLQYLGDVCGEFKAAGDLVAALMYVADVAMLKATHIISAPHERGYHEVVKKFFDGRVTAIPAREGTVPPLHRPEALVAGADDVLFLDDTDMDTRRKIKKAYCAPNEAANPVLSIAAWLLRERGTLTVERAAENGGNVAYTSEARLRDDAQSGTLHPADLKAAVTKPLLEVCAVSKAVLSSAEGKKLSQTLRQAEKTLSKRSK

[8] = target: T4, Tyrosyl-tRNA synthetase, putative (Trypanosoma cruzi (strain CL Brener)); experiment: Trypanosoma cruzi tyrosyl tRNA synthetase (TcYRS) SOP; assay type: functional; settings: 30 µM
[9] = target: Chromo domain-containing protein 1 (Saccharomyces cerevisiae (strain ATCC 204508 / S288c) (Baker's yeast)) (UniProt P32657); experiment: ScCHD-1 Enzyme Inhibition Assay; assay type: functional; settings: 30 µM; also: in the data most compounds retested in dose-response had high values
Chain of Chromo domain-containing protein 1 (Saccharomyces cerevisiae (strain ATCC 204508 / S288c) (Baker's yeast)) (P32657 whole entry, the tested form may be a part): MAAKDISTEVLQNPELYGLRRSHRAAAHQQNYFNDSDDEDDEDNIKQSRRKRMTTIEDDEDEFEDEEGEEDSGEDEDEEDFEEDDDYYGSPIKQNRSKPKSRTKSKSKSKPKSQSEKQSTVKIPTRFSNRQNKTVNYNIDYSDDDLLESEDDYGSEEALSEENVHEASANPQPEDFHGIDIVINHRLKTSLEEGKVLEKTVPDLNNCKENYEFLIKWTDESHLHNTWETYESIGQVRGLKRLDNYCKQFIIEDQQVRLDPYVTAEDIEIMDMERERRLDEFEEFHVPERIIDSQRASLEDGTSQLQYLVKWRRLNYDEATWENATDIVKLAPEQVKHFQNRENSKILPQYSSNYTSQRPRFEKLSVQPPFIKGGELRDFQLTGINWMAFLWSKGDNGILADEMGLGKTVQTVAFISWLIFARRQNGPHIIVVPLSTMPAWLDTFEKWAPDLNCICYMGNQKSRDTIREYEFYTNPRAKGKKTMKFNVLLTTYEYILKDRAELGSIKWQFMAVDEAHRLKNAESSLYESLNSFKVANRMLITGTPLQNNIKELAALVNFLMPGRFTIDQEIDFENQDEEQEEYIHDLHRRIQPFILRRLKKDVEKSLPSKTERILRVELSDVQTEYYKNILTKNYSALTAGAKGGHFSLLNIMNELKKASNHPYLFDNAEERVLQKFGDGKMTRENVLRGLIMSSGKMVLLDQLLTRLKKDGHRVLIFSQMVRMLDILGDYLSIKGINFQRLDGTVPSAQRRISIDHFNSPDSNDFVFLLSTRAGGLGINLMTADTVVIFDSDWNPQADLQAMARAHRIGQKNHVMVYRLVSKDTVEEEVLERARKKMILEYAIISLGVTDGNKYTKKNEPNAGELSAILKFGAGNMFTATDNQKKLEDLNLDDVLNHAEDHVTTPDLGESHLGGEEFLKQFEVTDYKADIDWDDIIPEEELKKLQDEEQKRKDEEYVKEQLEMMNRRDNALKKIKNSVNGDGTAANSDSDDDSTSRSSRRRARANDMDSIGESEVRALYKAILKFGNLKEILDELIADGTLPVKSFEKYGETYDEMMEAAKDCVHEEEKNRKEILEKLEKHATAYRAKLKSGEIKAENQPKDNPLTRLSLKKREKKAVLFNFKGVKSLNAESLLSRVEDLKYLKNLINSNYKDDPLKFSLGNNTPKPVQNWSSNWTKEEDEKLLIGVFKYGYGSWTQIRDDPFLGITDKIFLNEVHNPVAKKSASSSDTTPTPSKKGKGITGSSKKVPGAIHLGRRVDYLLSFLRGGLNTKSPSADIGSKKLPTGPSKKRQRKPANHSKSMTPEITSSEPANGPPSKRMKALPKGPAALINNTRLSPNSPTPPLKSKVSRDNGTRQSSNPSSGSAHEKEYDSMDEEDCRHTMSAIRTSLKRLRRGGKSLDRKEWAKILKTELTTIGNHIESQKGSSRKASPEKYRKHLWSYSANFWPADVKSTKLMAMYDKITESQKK

Chain of Protein translocase subunit SecA (Escherichia coli (strain K12)) (P10408 whole entry): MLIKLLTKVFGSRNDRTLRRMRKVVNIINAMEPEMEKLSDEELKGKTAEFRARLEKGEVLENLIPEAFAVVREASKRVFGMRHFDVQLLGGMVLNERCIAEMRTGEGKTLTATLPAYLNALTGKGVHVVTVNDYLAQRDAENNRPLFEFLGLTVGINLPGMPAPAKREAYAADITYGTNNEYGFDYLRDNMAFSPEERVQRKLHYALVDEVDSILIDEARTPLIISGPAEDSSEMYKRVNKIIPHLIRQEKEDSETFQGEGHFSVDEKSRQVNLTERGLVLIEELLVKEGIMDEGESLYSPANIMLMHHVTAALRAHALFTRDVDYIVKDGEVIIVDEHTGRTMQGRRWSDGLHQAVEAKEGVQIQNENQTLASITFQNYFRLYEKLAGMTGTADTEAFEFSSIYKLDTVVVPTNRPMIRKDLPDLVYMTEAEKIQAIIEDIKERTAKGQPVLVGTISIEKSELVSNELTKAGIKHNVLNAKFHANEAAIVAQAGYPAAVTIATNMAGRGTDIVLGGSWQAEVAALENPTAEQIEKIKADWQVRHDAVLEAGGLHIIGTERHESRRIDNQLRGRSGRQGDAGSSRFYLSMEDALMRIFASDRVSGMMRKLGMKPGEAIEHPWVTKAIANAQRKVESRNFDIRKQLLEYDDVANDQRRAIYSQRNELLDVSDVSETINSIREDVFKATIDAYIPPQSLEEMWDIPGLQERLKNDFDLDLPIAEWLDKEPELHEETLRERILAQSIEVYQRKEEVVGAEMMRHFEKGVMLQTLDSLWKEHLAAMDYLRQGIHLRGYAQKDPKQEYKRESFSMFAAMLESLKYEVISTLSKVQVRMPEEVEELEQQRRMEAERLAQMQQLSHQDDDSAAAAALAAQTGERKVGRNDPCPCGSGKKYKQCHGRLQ

Compound	Percent Effect [1] [%]	Percent Effect [2] [%]	Percent Effect [3] [%]	Percent Effect [4] [%]	Percent Effect (Trypanosoma cruzi) [%]	Percent Effect [5] [%]	Percent Effect [6] [%]	Percent Effect (Homo sapiens) [%]	Percent Effect [7] [%]	Percent Effect [8] [%]	Percent Effect [9] [%]
COCCOc1ccc(NC(=O)N(C)Cc2ccsc2)cn1	1.05	17.7	-9.72	-8.23	-9.35	2.28	7.94	12.9	2.46	13.9	-6.06
O=C(c1ccc(C2CCCO2)s1)N1CCN(c2ccccc2F)CC1 (stereo unspecified)	-2.34	16.2	-2.01	21.1	3.67	30	14.1	-6.24	5.82	14.6	-4.16
Cc1nc(CN2C[C@@H]3CN(C(=O)c4cnccn4)C[C@@H]3C2)cs1	-1.57	5.48	0.106	5.75	-1.79	-2.79	7.45	7.67	5.21	16.1	-3.57
CN(C)c1cc(CNC(=O)c2cn(-c3ccc(F)cc3)nn2)ccn1	-5.01	10.4	1.52	2.16	0.686	3.58	14.2	11.3	7.62	21.2	-6.24
Cc1ncc2c(n1)CN(Cc1noc(C3CC3)n1)CC2	-6.18	15.6	-33.1	11.6	5.43	2.85	8.11	2.58	6.8	19.5	-13.7
FC(F)(F)COCCN1CCCC(c2noc(C3CC3)n2)C1 (stereo unspecified)	-2.95	5.33	-7.13	6.38	7.3	-0.521	16.7	16.5	3.83	11.1	101
O=C(c1cccnc1)N1C[C@@H]2CC[C@H](C1)N(Cc1cccc(Cl)c1F)C2	-2.44	8.22	11.4	4.43	-0.588	5	10.8	8.1	9.68	22.5	-3.1
CCc1ncncc1C(=O)N1CCN(Cc2c(C)noc2C)CC1	-5.8	13.2	-4.4	4.23	2.89	0.36	3.98	-0.539	7.39	16.1	-0.381
CNC(=O)NC(=O)CN1CCC(c2cccc(F)c2)C1 (stereo unspecified)	-1.99	0	5.35	-0.914	-2.82	2.3	-2.51	11.3	2.45	4.88	4.66
Cc1csc(C2CCCN(C(=O)c3cnc[nH]3)C2)n1 (stereo unspecified)	-3.16	10.8	-8.22	15.3	3.11	-4.41	3.42	32.5	5.42	18.5	-10.5
COc1nn(C)cc1C(=O)N1CCC(c2nnc(C3CC3)o2)CC1	-2.78	10.4	4.71	4.31	-0.888	9.68	11.5	16.4	8.47	11.5	-10.2
COCCn1cc2c(n1)C(CNCc1ccco1)OCC2 (stereo unspecified)	-7.4	-2.7	0.854	9.04	-0.781	0.833	18	13.2	3.96	-3.66	-1.08
CN(C)c1ncnc2c1CCN(CC1CCOC1)CC2 (stereo unspecified)	-2.84	8.11	4.65	-0.235	-3.42	-2.87	18.6	-8.93	3.24	15.4	0.421
Cc1cccc(-c2[nH]ncc2CNCC2CCN(CC(C)O)CC2)c1 (stereo unspecified)	-3.75	8.11	-18.5	11.6	1.42	0.401	3.96	3.31	5.42	18.5	-8.81
CCS(=O)(=O)N1CCC(c2nnc(CN3CCOCC3)n2C)CC1	-3.22	18.7	-2.94	20	3.8	5.73	14.5	3.52	9.29	21	-5.76
CCn1cc(NC(=O)NC2CCCc3c2cnn3CCO)cn1 (stereo unspecified)	-1.35	5.33	-2.07	4.11	-1.07	1.56	9.77	4.28	4.92	11.1	-14.2
